Among the data in PubChem BioAssay are growth inhibition, inhibition and outcome values, retold here.

Each structure is given as a SMILES string. Values without a mark were called inactive. For some assays here: Measured potencies and affinities stand elsewhere. Active and inactive are the calls of the source. Unless noted, how the calls were made is not given here.

Assay [1] is described as follows: antimalarial activity against Dd2 strain (AID 2302;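 active means growth inhibition above 50% at the single 2 µM test dose, taken to imply half-maximal potency below 2 µM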;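 further: 0% = DMSO untreated growth and 100% = chloroquine plus artemisinin killed control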). To be noted: P. falciparum Dd2 in RBCs, LDH growth readout, 72 h; at 2 µM; hits give high values.
A short description of assay [2]: HepG2 cytotoxicity, primary screen, cytotoxicity control for P. falciparum antimalarial project, cell-based, ATP luminescence (AID 2303;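 active means inhibition above 50%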;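 further: 0% = DMSO wells and 100% = digitonin-killed cells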). Conditions: HepG2 viability, 24-48 h, at 10 µM, hits give high values.
The target of assay [3] is L-lactate dehydrogenase (Plasmodium falciparum (isolate CDC / Honduras)) (UniProt Q27743). Nature of the assay: PfLDH activity inhibition – cell lysate, 3D7 strain, counter-screen for P. falciparum growth inhibition project (AID 2304).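 Further: 0% = vehicle and 100% = reference inhibitor.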 Conditions: P. falciparum 3D7 crude extract, LDH APAD/NBT absorbance; at 2 µM; hits give high values.
A short description of assay [4]: inhibition of 3D7 malaria parasite growth – strain 3D7 (AID 2306).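 Further: 0% = DMSO wells and 100% = chloroquine plus artemisinin control wells.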 To be noted: P. falciparum 3D7 erythrocytic growth, LDH absorbance, 72 h; at 2 µM; hits give high values.
Assay [5] addresses Calcium-dependent protein kinase 1 (Plasmodium falciparum (isolate 3D7)) (UniProt P62344). Briefly: PfCDPK1 kinase inhibitors, biochemical, TCAMS library (AID 1159585; cut-off not given, nearly all actives have IC50 up to about 0.98 µM;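 further: inhibitors leave more ATP so luminescence rises with inhibition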). To be noted: recombinant PfCDPK1, Kinase-Glo ATP depletion luminescence.
In assay [6] the target is Plasmodium falciparum protein kinase 6 (PK6, PF3D7_1337100) (UniProt Q8IDW1). Nature of the assay: PfPK6 kinase inhibitors, biochemical, TCAMS library (AID 1159586). To be noted: recombinant PfPK6, Kinase-Glo ATP depletion luminescence.
The target of assay [7] is Protein kinase 7 (PK7), Plasmodium falciparum 3D7 (PF3D7_0213400) (UniProt Q7YTF7). Briefly: inhibition of Plasmodium PK7 catalytic activity – biochemical, TCAMS antimalarial set, Kinase-Glo luminescence (AID 1159587). Conditions: recombinant PfPK7, Kinase-Glo ATP depletion luminescence.
Assay [8] concerns the target Calcium-dependent protein kinase 4 (Plasmodium falciparum (isolate 3D7)) (UniProt Q8IBS5). Nature of the assay: PfCDPK4 kinase inhibitors, biochemical, TCAMS library (AID 1159588; cut-off not given, nearly all actives have IC50 up to about 0.91 µM). To be noted: recombinant PfCDPK4, Kinase-Glo ATP depletion luminescence.

Plasmodium falciparum protein kinase 6 (PK6, PF3D7_1337100), sequence (Q8IDW1 1-305): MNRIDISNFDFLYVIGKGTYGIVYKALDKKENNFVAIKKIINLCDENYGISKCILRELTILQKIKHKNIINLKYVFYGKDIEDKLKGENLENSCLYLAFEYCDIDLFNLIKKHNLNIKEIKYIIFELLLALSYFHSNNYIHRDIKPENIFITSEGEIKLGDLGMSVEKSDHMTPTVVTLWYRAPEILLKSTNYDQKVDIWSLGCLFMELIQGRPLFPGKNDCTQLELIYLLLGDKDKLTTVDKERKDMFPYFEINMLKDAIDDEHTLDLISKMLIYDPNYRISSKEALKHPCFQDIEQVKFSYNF
Calcium-dependent protein kinase 4 (Plasmodium falciparum (isolate 3D7)), sequence (Q8IBS5 whole entry, looked up): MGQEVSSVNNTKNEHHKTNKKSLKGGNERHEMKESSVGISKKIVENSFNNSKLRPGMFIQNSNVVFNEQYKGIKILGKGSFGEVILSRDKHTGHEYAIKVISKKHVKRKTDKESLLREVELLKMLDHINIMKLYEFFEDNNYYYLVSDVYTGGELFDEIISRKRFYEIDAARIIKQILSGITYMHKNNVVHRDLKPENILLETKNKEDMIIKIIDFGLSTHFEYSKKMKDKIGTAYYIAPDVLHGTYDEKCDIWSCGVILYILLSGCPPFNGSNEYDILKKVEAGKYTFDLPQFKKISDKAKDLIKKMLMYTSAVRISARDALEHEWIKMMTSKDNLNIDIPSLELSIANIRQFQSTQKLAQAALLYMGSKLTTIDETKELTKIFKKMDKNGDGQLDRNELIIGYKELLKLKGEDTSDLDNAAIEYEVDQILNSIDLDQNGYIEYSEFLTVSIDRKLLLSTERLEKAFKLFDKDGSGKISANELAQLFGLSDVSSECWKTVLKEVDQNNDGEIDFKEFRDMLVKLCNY
Calcium-dependent protein kinase 1 (Plasmodium falciparum (isolate 3D7)), sequence (P62344 whole entry, looked up): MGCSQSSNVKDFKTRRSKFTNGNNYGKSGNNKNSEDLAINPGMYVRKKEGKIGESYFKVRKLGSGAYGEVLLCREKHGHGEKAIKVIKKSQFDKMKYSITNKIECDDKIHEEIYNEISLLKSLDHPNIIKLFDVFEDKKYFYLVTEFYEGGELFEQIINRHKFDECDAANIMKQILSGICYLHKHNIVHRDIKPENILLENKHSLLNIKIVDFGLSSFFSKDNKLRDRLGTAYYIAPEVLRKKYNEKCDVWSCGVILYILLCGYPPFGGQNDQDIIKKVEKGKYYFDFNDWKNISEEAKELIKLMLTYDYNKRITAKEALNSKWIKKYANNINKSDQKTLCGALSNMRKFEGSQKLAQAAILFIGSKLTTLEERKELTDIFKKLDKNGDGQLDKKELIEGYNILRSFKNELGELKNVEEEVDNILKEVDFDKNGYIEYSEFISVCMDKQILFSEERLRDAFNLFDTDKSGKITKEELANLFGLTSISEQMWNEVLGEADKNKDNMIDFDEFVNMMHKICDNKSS
L-lactate dehydrogenase (Plasmodium falciparum (isolate CDC / Honduras)), sequence (Q27743 whole entry, looked up): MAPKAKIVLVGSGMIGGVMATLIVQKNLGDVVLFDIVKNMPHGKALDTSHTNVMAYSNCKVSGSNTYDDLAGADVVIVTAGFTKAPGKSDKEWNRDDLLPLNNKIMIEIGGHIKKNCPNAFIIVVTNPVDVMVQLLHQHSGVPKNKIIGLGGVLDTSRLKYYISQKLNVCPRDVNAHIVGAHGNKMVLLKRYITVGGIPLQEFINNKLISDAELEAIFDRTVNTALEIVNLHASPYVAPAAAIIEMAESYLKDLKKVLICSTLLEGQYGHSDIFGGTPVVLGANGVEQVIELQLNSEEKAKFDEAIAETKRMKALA
Protein kinase 7 (PK7), Plasmodium falciparum 3D7 (PF3D7_0213400), sequence (Q7YTF7 1-343): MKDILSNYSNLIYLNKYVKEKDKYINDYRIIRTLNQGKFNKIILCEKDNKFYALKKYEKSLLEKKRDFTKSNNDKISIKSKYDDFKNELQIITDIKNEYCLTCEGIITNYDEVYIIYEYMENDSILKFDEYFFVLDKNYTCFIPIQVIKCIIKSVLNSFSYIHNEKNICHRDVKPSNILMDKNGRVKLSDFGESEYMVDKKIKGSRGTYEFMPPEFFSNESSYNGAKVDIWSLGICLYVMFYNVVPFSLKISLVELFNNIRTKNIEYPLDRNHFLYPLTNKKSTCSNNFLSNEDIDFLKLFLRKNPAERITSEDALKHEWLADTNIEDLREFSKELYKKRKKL

For `O=S1c2ccccc2Sc2ccccc21`, the growth inhibition was -1% in assay [1] and 99% (active) in assay [4]. In addition, the inhibition was 48% in assay [2] and 6% in assay [3]. In addition, the outcome in assay [5], in assay [6], in assay [7] and in assay [8] was inactive.

On to `CCN(CC)c1ccc(C=CC(=O)NCCN2CCC(N(C)C3CCCCC3C)CC2)cc1` (configuration not stated), for which the growth inhibition was 18% in assay [1] and 88% (active) in assay [4]. The results for the inhibition in assay [2] and in assay [3] were 29% and -3%, respectively. Moreover, the outcome in assay [5], in assay [6], in assay [7] and in assay [8] was inactive.

On to `Cc1nnsc1C(=O)Nc1ccc(-c2cccc(-c3nc4ccc(F)cc4[nH]3)c2)cc1`, for which the values for the growth inhibition in assay [1] and in assay [4] were 27% and 96% (active), respectively. Moreover, the inhibition in assay [2] is 44%; in assay [3], 2%. Besides, the outcome in assay [5], in assay [6], in assay [7] and in assay [8] was inactive.

As to `NC(N)=NN=CC(=O)Nc1ccc(Cl)c(Cl)c1`, the growth inhibition was 0% in assay [1] and 97% (active) in assay [4]. Besides, the inhibition in assay [2] was -14%; in assay [3], 0%. In addition, the outcome in assay [5], in assay [6], in assay [7] and in assay [8] was inactive.

In the case of `O=C(NC1CC1)c1ccc2cc(C(=O)N3Cc4ccccc4C(c4ccccc4)C3)ccc2c1` (configuration not stated), the growth inhibition is 64% (active) in assay [1] and 97% (active) in assay [4]. For the same compound, the inhibition in assay [2] is -2%; in assay [3] it was 1%. For the same compound, the outcome in assay [5], in assay [6], in assay [7] and in assay [8] was inactive.

In the case of `CCCCCn1c(Sc2ccc(C#N)c([N+](=O)[O-])c2)nnc1-c1ccccc1`, the growth inhibition in assay [1] is 15%; in assay [4], 93% (active). For the same compound, the inhibition in assay [2] is 22%; in assay [3] it was -2%. Further, the result in assay [5], in assay [6], in assay [7] and in assay [8] was inactive.

Regarding `N#Cc1ccc(NC(=O)N2CCCN(CCCCCNC(=O)/C=C/c3ccc(Cl)c(Cl)c3)CC2)cc1`, the growth inhibition was 4% in assay [1] and 100% (active) in assay [4]. Moreover, the values for the inhibition in assay [2] and in assay [3] were 32% and 0%, respectively. In addition, the result in assay [5], in assay [6], in assay [7] and in assay [8] was inactive.

As for `O=C(C=Cc1ccc(Cl)c(Cl)c1)NCCCCCN1CCCC(CCCNC(=O)c2ccc3c(c2)OCO3)C1` (configuration not stated), the growth inhibition in assay [1] was 4%; in assay [4], 95% (active). The inhibition in assay [2] is 30%; in assay [3], 3%. Further, the result in assay [5], in assay [6], in assay [7] and in assay [8] was inactive.

`O=[N+]([O-])c1ccc(NC(=NC2CCCc3ccccc32)Nc2ccccc2Br)c(O)c1` (configuration not stated): the growth inhibition in assay [1] is 89% (active); in assay [4], 98% (active). For the same compound, the results for the inhibition in assay [2] and in assay [3] were -4% and -3%, respectively. In addition, the result in assay [5], in assay [6], in assay [7] and in assay [8] was inactive.

With `COc1ccc(-c2ccc(NC(=O)c3cccc(C#N)c3)cc2)cc1CN1CCCC(C(N)=O)C1` (configuration not stated), the growth inhibition is 44% in assay [1] and 98% (active) in assay [4]. Further, the inhibition in assay [2] was 12%; in assay [3] it was 0%. In addition, the result in assay [5], in assay [6], in assay [7] and in assay [8] was inactive.

Take `Cc1ccccc1Nc1nc(NCCCO)c2ccccc2n1`: the results for the growth inhibition in assay [1] and in assay [4] were 50% (active) and 83% (active), respectively. Moreover, the inhibition in assay [2] was -1%; in assay [3] it was -5%. Further, the outcome in assay [5], in assay [6], in assay [7] and in assay [8] was inactive.

Regarding `O=C(NC1CCCCN(Cc2ccccc2O)C1)c1cc(F)cc(F)c1` (configuration not stated), the growth inhibition was 52% (active) in assay [1] and 89% (active) in assay [4]. For the same compound, the inhibition was 7% in assay [2] and 0% in assay [3]. In addition, the result in assay [5], in assay [6], in assay [7] and in assay [8] was inactive.

`CCc1cc2c(cc1OCCN(C)C)N(C(=O)Nc1ccc(-c3ccncc3)c(Cl)c1)CC2`: the growth inhibition in assay [1] was 7%; in assay [4], 95% (active). Moreover, the inhibition in assay [2] is 18%; in assay [3], -1%. Further, the result in assay [5], in assay [6], in assay [7] and in assay [8] was inactive.

With `COc1cccc(C(=O)NC(NC(=S)Nc2ccc(OC)cc2[N+](=O)[O-])C(Cl)(Cl)Cl)c1` (configuration not stated), the growth inhibition in assay [1] was 49%; in assay [4] it was 99% (active). Moreover, the inhibition was 9% in assay [2] and -2% in assay [3]. For the same compound, the result in assay [5], in assay [6], in assay [7] and in assay [8] was inactive.

Take `Cc1ccc(Cn2nc(Cl)c(N3CCNCC3)cc2=O)cc1NC(=O)Nc1ccc(-c2ccccc2)cc1`: the growth inhibition in assay [1] is 97% (active); in assay [4], 98% (active). For the same compound, the inhibition in assay [2] is 100% (active); in assay [3] it was -5%. The result in assay [5], in assay [6], in assay [7] and in assay [8] was inactive.

Consider `Fc1cccc(Nc2nc(NCc3ccc4ccsc4c3)nc(Nc3cccc(F)c3)n2)c1`, for which the growth inhibition in assay [1] is 11%; in assay [4] it was 94% (active). Further, the inhibition in assay [2] was -2%; in assay [3] it was -1%. Also, the outcome in assay [5], in assay [6], in assay [7] and in assay [8] was inactive.

Regarding `COc1cc(OC)cc(C(=O)Nc2cccc(-c3cn4ccc(C)cc4n3)c2)c1`, the results for the growth inhibition in assay [1] and in assay [4] were 45% and 86% (active), respectively. Besides, the inhibition in assay [2] was 4%; in assay [3], 0%. The outcome in assay [5], in assay [6], in assay [7] and in assay [8] was inactive.

For the compound `Nc1nc(Nc2ccc(Cl)cc2)nc2ccccc12`, the growth inhibition is 21% in assay [1] and 101% (active) in assay [4]. In addition, the figures for the inhibition in assay [2] and in assay [3] were 6% and -2%, respectively. Moreover, the result in assay [5], in assay [6], in assay [7] and in assay [8] was inactive.

As for `CC(C)NCc1ccc(-c2ccc(-c3nc4ccc(F)cc4[nH]3)cc2)cc1`, the growth inhibition in assay [1] is 100% (active); in assay [4], 101% (active). Besides, the inhibition in assay [2] was 14%; in assay [3] it was -5%. In addition, the result in assay [5], in assay [6], in assay [7] and in assay [8] was inactive.
